FBW7 act = human FBW7 E3 ligase activation, primary screen | AlphaScreen FBW7–phospho-cyclin E peptide binding, activator screen | actives 0.13% (n = 650,000) | normalized activity (activation), % at 26.1 µM | Q969H0; in the data active = normalized activity above about 1.9%;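 also: purified mutant Fbw7 with reduced substrate affinity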
MITF primary = inhibitors of human MITF | actives 0.91% (n = 650,000) | AlphaScreen MITF homodimerization, bead proximity signal | O75030 | AID 1259374 | inhibition, % at 2.6 µM; in the data active = inhibition above about 50%
TEAD-YAP block = TEAD-YAP interaction inhibition | actives 1.4% (n = 640,000) | HEK-TIYL cells, TEAD-Gal4/YAP UAS-luciferase luminescence | AID 1259422 | inhibition, % at 9.12 µM; in the data active = inhibition above about 32%
GPR151 ag = activators of human GPR151; Q8TDV0; PathHunter beta-arrestin GPR151 cells, luminescence; activation, % at 11.2 µM; actives 1% (n = 650,000); AID 1508602; in the data active = activation above about 4.9%
Target sequence (Q8TDV0 whole entry, looked up): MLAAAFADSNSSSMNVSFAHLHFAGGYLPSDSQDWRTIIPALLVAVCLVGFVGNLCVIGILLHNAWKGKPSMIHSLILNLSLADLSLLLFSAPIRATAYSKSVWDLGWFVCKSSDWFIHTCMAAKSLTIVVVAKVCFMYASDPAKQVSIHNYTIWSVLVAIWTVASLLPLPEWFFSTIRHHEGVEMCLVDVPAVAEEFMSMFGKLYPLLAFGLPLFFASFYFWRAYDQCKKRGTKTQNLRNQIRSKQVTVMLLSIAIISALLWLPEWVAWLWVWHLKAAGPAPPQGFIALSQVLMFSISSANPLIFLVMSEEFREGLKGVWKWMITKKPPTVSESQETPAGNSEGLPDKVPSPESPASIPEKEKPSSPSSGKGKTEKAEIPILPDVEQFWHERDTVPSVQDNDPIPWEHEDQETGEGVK
Hits are given with their value; 0 = inactive. In the library only some 3.4% were active in any assay of this set; here they are far more common.

SMILES | FBW7 act | MITF primary | TEAD-YAP block | GPR151 ag
CCOC(=O)C1CCCN(c2ncnc3scc(-c4ccccc4)c23)C1 (configuration not stated) | 0 | 0 | 0 | 0
CSc1ccc(-c2cc(=O)c3ccccc3o2)cc1 | 0 | 0 | 0 | 0
COc1ccc(NC(=S)N(CCCN2CCCCC2)Cc2ccco2)cc1 | 0 | 0 | 0 | 0
CCCN1C(=O)/C(=C/c2ccc(C)o2)SC1=S | 0 | 0 | 0 | 0
c1cc(-n2cnc3c(Nc4ccc5c(c4)OCO5)nc(NCCN4CCOCC4)nc32)cs1 | 0 | 0 | 44.5 | 0
Fc1ccc(-c2cnn3c(NCCc4cccnc4)ccnc23)cc1Cl | 0 | 0 | 0 | 0
Cc1ccc(CNC(=O)CSc2n[nH]c(C(C)C)n2)cc1 | 0 | 0 | 0 | 0
CCOc1cc(/C=C2/SC(=S)N(CCCC(=O)O)C2=O)ccc1O | 0 | 0 | 73 | 0
Cc1ccc(Cc2cnc(NC(=O)CCc3ccc(C)o3)s2)cc1 | 0 | 0 | 67 | 0
COc1cc2ccc(=O)oc2cc1O | 0 | 0 | 0 | 0
CCCN1C(=O)c2ccc(C(=O)Nc3ccc(O)cc3)cc2C1=O | 0 | 0 | 38.4 | 0
O=C(CC1CCCCC1)Nc1nnc2n1CCS2 | 3.1 | 0 | 0 | 0
N#Cc1cccc(NC(=O)C[n+]2c(N)sc3ccc4ccccc4c32)c1 | 0 | 0 | 43.1 | 0
Cc1noc(C)c1-c1nc(NCCCN2CCCC2=O)c2ncn(-c3ccsc3)c2n1 | 0 | 0 | 59 | 0
Cc1cc(C(=O)Nc2scc(-c3ccc(Cl)cc3)c2C(N)=O)c(C)o1 | 0 | 0 | 0 | 0
CCN1CCN(C(c2nnnn2CCOC)C(C)C)CC1 (configuration not stated) | 0 | 0 | 0 | 0
CC1=C(C(=O)OC(C)C)C(c2cccs2)C2=C(CC(c3ccccc3)CC2=O)N1 (configuration not stated) | 0 | 0 | 41.8 | 0
O=C(Nc1ccccc1)c1cc(S(=O)(=O)N2CCCCC2)c(Cl)cc1Cl | 0 | 0 | 0 | 0
OCCNc1nc(-c2ccccc2)nc2c1ncn2-c1ccsc1 | 0 | 0 | 42 | 0
CCOc1ccc(-n2cc(-c3ccccc3)c3c(SCc4ccccc4C)ncnc32)cc1 | 0 | 0 | 0 | 0
CCC(=O)Nc1ccc2nc(SCC(=O)N3CCN(c4ccccc4)CC3)sc2c1 | 0 | 0 | 45 | 0
Oc1c(C(c2ccc(F)cc2)N2CCCC2)ccc2cccnc12 (configuration not stated) | 0 | 0 | 80 | 0
CCOc1ccc(CNC(=O)Cn2ncn3cccc3c2=O)cc1 | 0 | 0 | 0 | 0
COc1ccc(C(CC(=O)O)c2ccccc2)cc1 (configuration not stated) | 0 | 0 | 0 | 0
OCc1cn(-c2ccccc2)nc1-c1ccc2c(c1)OCCO2 | 0 | 0 | 0 | 0
SMILES | FBW7 act | MITF primary | TEAD-YAP block | GPR151 ag
CC(=O)Oc1ccc(C2C(C(=O)OCC3CCCO3)=C(C)NC3=C2C(=O)CC(c2cccs2)C3)cc1 (configuration not stated) | 0 | 0 | 0 | 0
CC1CCc2nc(N)c(C#N)c(-c3cccnc3)c2C1 (configuration not stated) | 1.9 | 0 | 50 | 0
CCc1cc2c(NCc3ccccc3)ncnc2s1 | 0 | 0 | 0 | 0
C=CCNc1cc(-c2ccccc2)nc(-c2ccccn2)n1 | 0 | 0 | 88 | 0
O=C(NCCc1ccc(O)cc1)c1cncc(-c2ccc(N3CCOCC3)nc2)c1 | 0 | 0 | 0 | 0
CCOc1ccccc1OCCCOc1ccc([N+](=O)[O-])cc1 | 0 | 0 | 0 | 0
COc1cc(C(=O)N/N=C/c2ccc(O)cc2O)cc(OC)c1OC | 0 | 52 | 55 | 0
O=C1CC(c2nc3ccccc3[nH]2)CN1c1ccccc1Cl (configuration not stated) | 0 | 0 | 0 | 0
COC(=O)c1c(NC(=O)c2ccc(Cl)c([N+](=O)[O-])c2)sc2c1CCCC2 | 0 | 0 | 0 | 0
Cc1cccc(C(=O)Nc2sc3c(c2C(=O)O)CCCC3)c1 | 0 | 0 | 69.9 | 0
C=CCSc1nc(C2CC2)nc2c1c(=O)n(C)c(=O)n2C | 0 | 0 | 0 | 0
COCCNC(=O)COc1ccccc1 | 0 | 0 | 0 | 0
Cc1cc(/C=N/Nc2nc3ccccc3s2)c(C)n1C1CC1 | 0 | 0 | 57 | 0
CC(=O)c1cccc(-c2nc(NCc3ccccc3)c3ncn(C(C)C)c3n2)c1 | 0 | 0 | 0 | 0
CCOC(=O)c1sc2nc3c(c(-c4ccco4)c2c1N)CCCC3 | 0 | 0 | 0 | 0
Cc1ccc(-n2c(C)cc(/C=C3/C(=N)N4C=CSC4=NC3=O)c2C)c(C)c1 | 0 | 0 | 64 | 0
CCOc1ccc(-c2nc(CSCC(=O)O)c(C)o2)cc1 | 0 | 0 | 98 | 0
O=C(CSc1cnc2ccccc2n1)c1ccc(F)cc1 | 0 | 0 | 49.2 | 0
Cc1ccc(COc2ccccc2/C=C2/C(=O)ON=C2c2ccccc2)cc1 | 0 | 54.1 | 0 | 0
O=C1/C(=C/c2cccnc2)SC(=S)N1Cc1cccnc1 | 0 | 0 | 33 | 0
CC(C)NC(=O)CSc1nnc(-c2cccs2)n1Cc1ccccc1 | 0 | 0 | 0 | 0
